According to PubChem BioAssay (NCI):
About 83,000 compounds went through this panel and 20% of them were active in at least one assay; those are over-represented in the sample as a whole.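 For each line, cells grew in 96-well plates with the test compound present at a single concentration for 48 hours.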 A number with no mark means an inactive call. Active and inactive are the calls of the source. How the source made its calls: active means growth percent below 10; inactive means the rest.

How the values were obtained:
Assay in all cases: NCI-60 one-dose screen, 48 h (100 = growth as untreated, 0 = no growth, -100 = all killed)
Conditions in all cases: 10 µM unless noted
SK-MEL-2 melanoma = system: SK-MEL-2 melanoma
EKVX NSCLC = system: EKVX NSCLC
SN12C renal = system: SN12C renal
TK-10 renal = system: TK-10 renal
ACHN renal = system: ACHN renal
CAKI-1 renal = system: CAKI-1 renal
A498 renal = system: A498 renal
CCRF-CEM leukemia = system: CCRF-CEM leukemia
MOLT-4 leukemia = system: MOLT-4 leukemia
UO-31 renal = system: UO-31 renal

Row | SMILES | growth (SK-MEL-2 melanoma) | growth (EKVX NSCLC) | growth (SN12C renal) | growth (TK-10 renal) | growth (ACHN renal) | growth (CAKI-1 renal) | growth (A498 renal) | growth (CCRF-CEM leukemia) | growth (MOLT-4 leukemia) | growth (UO-31 renal)
1 | COc1ccc(-c2oc(=O)ccc2-c2cc(OC)c(OC)c(OC)c2)cc1F | 92.8% | 99.6% | 87.9% | 88.2% | 87.1% | 52.9% | 83.4% | 57.6% | 83.6% | –
2 | C=CCn1c(SCC(=O)Nc2ccc(/C(C)=N\O)cc2)nnc1-c1cc(-c2ccc(Cl)cc2)nc2ccccc12 | 28.5% | 32% | 33.7% | 31.8% | – | – | 21.9% | 11.1% | -25.3% (active) | -12.5% (active)
3 | C/C(=N\NC(=S)Nc1ccccc1)c1ccccn1 | 73.5% | 12.9% | 39.2% | 50.9% | 17.7% | 6.16% (active) | 29.1% | 16.7% | 8.83% (active) | –
4 | CCCCCCCCNC(C)C(O)c1ccc(SC(C)C)cc1 (stereo not drawn) | 71.4% | 25.2% | 60.9% | 6.81% (active) | – | -56.8% (active) | 96.8% | -0.667% (active) | -46.6% (active) | 29.5%
5 | CC1=C(O)C(=O)C(c2c(C)cc(C)c(Br)c2C)=C(O)C1=O | 81.6% | 81.8% | 55% | 73.6% | – | 50.2% | 64.1% | 43.1% | 54.6% | 83.7%
6 | O=C1c2ccccc2C(=O)c2c1oc1ccc3ccccc3c21 | 101% | 72.6% | 83.2% | 169% | – | 90.3% | 88.5% | 94.8% | 104% | 61%
7 | CC1(C)C2CCC(O)(C(=O)O)C1C2 (stereo not drawn) | 106% | 103% | 104% | 120% | 111% | 94% | 109% | 112% | 115% | –
8 | CN(C)c1ccc(C(c2ccccc2)c2ccc(N(C)C)cc2)cc1 | 89.1% | 102% | 92.6% | 122% | – | 93.1% | 107% | 99.2% | 85.7% | 62.1%
9 | C/C(=N\NC(=S)N1CCCCC1)c1ccccn1 | 34.3% | -4.33% (active) | 21% | 22.4% | – | -4% (active) | -13.5% (active) | 8.62% (active) | -3.73% (active) | -13.6% (active)
10 | COc1ccc(-c2cn(-c3cccc(C(=O)/C=C/c4ccc(O)c(OC)c4)c3)c(=O)[nH]2)cc1 | 30% | 40.8% | 14.2% | 35.6% | -47.8% (active) | 24.6% | – | 9.57% (active) | 5.6% (active) | –
11 | CN=C1C=C/C(=N/N=c2/ccn(O)cc2C)C=C1C | 97.6% | 87.4% | 90% | 118% | 93.8% | 93.9% | 96% | 105% | 89.1% | –
12 | CCCNC(=S)N/N=C(\C)c1ccccn1 | 69.8% | 12.1% | 31.6% | 47.4% | 10.8% | 6.68% (active) | 30.8% | 15.9% | 6.93% (active) | –
13 | N#Cc1nc(-c2cccc(Br)c2)cc(-c2ccc(Nc3nc(N4CCCCC4)nc(N4CCCCC4)n3)cc2)c1N | -10.7% (active) | 5.85% (active) | 16.7% | -87.8% (active) | -96.3% (active) | -75.5% (active) | -20% (active) | 11.4% | 8.61% (active) | –
14 | O=C(OCc1ccc2c(Br)cc(Br)c(O)c2n1)c1cc2ccccc2[nH]1 | -20.6% (active) | -65.5% (active) | -79.2% (active) | -94.2% (active) | – | -97.6% (active) | -1.86% (active) | 2.81% (active) | -8.64% (active) | -100% (active)
15 | CCN(CC)CCCC(C)Nc1cnc(C(=O)Nc2cc(C)cc3cccnc23)cn1 (stereo not drawn) | 104% | 77.8% | 77.9% | 86.9% | 77.9% | 93.4% | 70.3% | 54.2% | 46.5% | –
16 | Cc1[nH]nc2ccc3nc(-c4ccc5[nH]ncc5c4)c4c(c3c12)CCCC4 | -15.5% (active) | 20.2% | 23.2% | 10.3% | – | 12.5% | -10.8% (active) | 16.8% | 3.85% (active) | 12.8%
17 | O=C(CN1CCN(c2ccccc2)CC1)N1CCN(c2nnc(-c3ccc(Cl)cc3)c(-c3ccc(Cl)cc3)n2)CC1 | 71.9% | 35% | 62.7% | 73.4% | 53.6% | – | 62.6% | 29.4% | 2% (active) | –
18 | CC(=O)c1nn(-c2ccccc2)/c(=N\N=C\c2coc3ccc(F)cc3c2=O)s1 | 107% | 81.6% | 97.6% | 163% | 94% | 82.3% | 125% | 97.2% | 100% | –
19 | C/C(=C\C(=N\N=C(N)N)c1ccc(Cl)cc1)c1ccc(Cl)cc1 | -86.4% (active) | -28.2% (active) | -73.8% (active) | -83.4% (active) | – | -58.4% (active) | -93.6% (active) | -22.5% (active) | -48% (active) | -80.1% (active)
20 | Fc1cc(-c2nnc3sc(-c4ccc(Cl)cc4)nn23)c(Cl)cc1Cl | 95.7% | 96.2% | 103% | 99.9% | – | – | 97.8% | -75.3% (active) | 60.6% | 78.1%
21 | NCCCOc1cc2ccccc2cc1C(=O)NCCCOc1cc2ccccc2cc1C(=O)Nc1ccc(Cl)cc1O | -73.8% (active) | -45.6% (active) | -78.5% (active) | -95.5% (active) | – | -89.9% (active) | -38.7% (active) | -16.3% (active) | -20.6% (active) | -95.4% (active)
22 | COc1ccc2[nH]c(O)c(/C=c3/ccc4c(c3)N=C(c3ccc(C(F)(F)F)cc3)N=4)c2c1 | 104% | 82.4% | 79.9% | 131% | 78% | 55.6% | 71.7% | 23.2% | 48% | –
23 | CSCCC1NC(=O)C(C(C)=Nc2ccccc2)=C1O (stereo not drawn) | 129% | 101% | 101% | 133% | 113% | 89.3% | 102% | 106% | 119% | –
24 | CCCCNCC(O)c1cc2c(Cl)cc(Cl)cc2c2cc(C(F)(F)F)ccc12 (stereo not drawn) | -65.4% (active) | -59.1% (active) | -82.2% (active) | -88.2% (active) | – | -65.1% (active) | -19.7% (active) | -49.6% (active) | -54.8% (active) | -81.2% (active)
25 | CCCC(CCC)NCC(O)c1cc(-c2ccc(C(F)(F)F)cc2)nc(C(F)(F)F)c1 (stereo not drawn) | -66.1% (active) | -9.08% (active) | -78.5% (active) | -63.8% (active) | -60.1% (active) | -28.1% (active) | -31% (active) | -7.92% (active) | -30.6% (active) | –
26 | Nc1n[nH]c2ccc([C@@H]3Nc4c(F)cc5[nH]ncc5c4[C@H]4C5CCC(C5)[C@@H]34)cc12 (stereo partly drawn) | 53.7% | 31.7% | 22.6% | 61% | 22.7% | 17.3% | -28.6% (active) | 18.1% | 22.9% | –
27 | c1ccc(C2=Nc3ccccc3SC2)cc1 | 105% | 87.3% | 107% | 105% | – | – | – | 86.9% | 111% | 67.8%
28 | CCCCN(CCCC)CCC(O)c1cc2ccc(C(F)(F)F)cc2c2cc(C(F)(F)F)ccc12 (stereo not drawn) | 55% | 70% | 46.9% | 74.4% | – | 38.6% | 56.4% | 36.2% | 28.7% | 19.6%
29 | COc1ccc(/C=c2\c(=O)n(-c3ccccc3)c3nn4c(n23)=NNC42CCCCC2)cc1 | 108% | 91.8% | 98.5% | 159% | – | 85.6% | 93.4% | 101% | 98.8% | 63.2%
30 | COc1ccc2c(c1)CCCC21C(=O)Nc2ccccc21 (stereo not drawn) | 96% | 104% | 101% | 95.4% | – | 103% | 99.7% | 97.9% | 76.2% | –
